# Screening results from PubChem BioAssay.
# Rows were chosen to be rich in hits. Some 4.5% of all compounds tested hit in one or more screens of this group.
# DAX1 inh-1: DAX1 (NR0B1) inhibitors on StAR promoter, primary screen, cell-based, luminescence, SF-1 (NR5A1), full-length DAX-1; HEK293T StAR-luciferase reporter, SF-1/DAX-1 repression relief; inhibition, % at 6.8 µM; actives 1.1% (n = 370,000);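 active = inhibition above the mean over all tested compounds plus 3 SD, cut at about 3.6% in these data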;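 also: 0% = DAX-1 cells with DMSO and 100% = cells lacking DAX-1 with DMSO; higher inhibition means more luminescence from relief of DAX-1 repression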
# DAX1 inh-2: DAX1 (NR0B1) inhibitors, primary screen, cell-based, HEK293, Gal4-DAX1, luciferase luminescence; actives 0.99% (n = 340,000); inhibition, % at 6.75 µM; HEK293 Gal4-DAX1 luciferase reporter; Nuclear receptor subfamily 0 group B member 1 (Homo sapiens), P51843;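 active = inhibition above the mean over all tested compounds plus 3 SD, cut at about 4.2% in these data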;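 also: 0% = DAX1-transfected cells with DMSO and 100% = empty-vector control cells with DMSO; inhibition shows as a rise in luminescence from relieved DAX1 repression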
# FXN GAA850 act: FXN promoter activators, primary screen, cell-based, luciferase luminescence, HEK293 lucGAA850 | HEK293 lucGAA850 FXN promoter luciferase reporter, 24 h; percent of 10 µM SAHA response | activation, % at 6 µM | actives 0.56% (n = 360,000);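 active = activation above the average of all compounds screened plus 3 SD, cutoff fixed separately per campaign, cut at about 7.5% in these data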;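 also: 0% = DMSO wells and 100% = 10 µM SAHA wells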
# ssDAF-12 act: S. stercoralis DAF-12 nuclear receptor activators, primary screen, cell-based, luminescence, HEK293, GRIP1 co-expression, lit1-tk-luc | AID 652126, 2013 | activation, % at 6.8 µM | HEK293 ssDAF-12/GRIP1 lit1-tk-luc reporter; % of 3 µM dafachronic acid response | actives 1% (n = 370,000) | Nuclear hormone receptor DAF-12 (Strongyloides stercoralis);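 active = activation above the mean over all tested compounds plus 3 SD, cut at about 0.9% in these data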;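 also: 0% = DMSO-only wells and 100% = 3 µM delta7-dafachronic acid wells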
# hgDAF12 agonist: H. glycines DAF-12 receptor agonists, primary screen, cell-based, luminescence, HEK293, GAL4 fusion, UAS-luciferase. Nuclear hormone receptor DAF-12 (Heterodera glycines), GAL4 fusion. HEK293 GAL4-hgDAF12 UAS-luciferase reporter, agonist luminescence; normalized to butyrate control. activation, % at 6.8 µM. actives 1.8% (n = 370,000);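 active = activation above a cutoff set at the mean of all screened compounds plus 3 SD, cut at about 10% in these data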;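 also: 0% = DMSO wells and 100% = sodium butyrate wells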
# hcDAF-12 act: H. contortus DAF-12 nuclear receptor activators, primary screen, cell-based, luminescence, HEK293, lit1-tk-luc reporter; actives 1.4% (n = 370,000); HEK293 hcDAF-12 lit1-tk-luc reporter; 0% DMSO, 100% Δ7-dafachronic acid; activation, % at 6.8 µM; AID 652067, 2013;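 active = activation above the mean of all tested compounds plus 3 SD, cut at about 5.5% in these data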;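 also: 100% = response to 3 µM Δ7-dafachronic acid high control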
# DAX1 inh confirm: DAX1 (NR0B1) inhibitors relieving SF-1 repression, confirmation, cell-based, luminescence, HEK293T, full-length DAX-1, SF-1 activated StAR promoter; HEK293T StAR-promoter luciferase reporter, SF-1/DAX-1 repression; inhibition, % at 6.8 µM; actives 87% (n = 2,400); shares compounds with DAX1 inh-1;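 active = inhibition above the average of every tested compound plus 3 SD, cut at about 3.8% in these data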;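 also: 0% = DAX-1 cells with DMSO and 100% = no DAX-1 control cells with DMSO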
# Target sequence (P51843 whole entry, looked up): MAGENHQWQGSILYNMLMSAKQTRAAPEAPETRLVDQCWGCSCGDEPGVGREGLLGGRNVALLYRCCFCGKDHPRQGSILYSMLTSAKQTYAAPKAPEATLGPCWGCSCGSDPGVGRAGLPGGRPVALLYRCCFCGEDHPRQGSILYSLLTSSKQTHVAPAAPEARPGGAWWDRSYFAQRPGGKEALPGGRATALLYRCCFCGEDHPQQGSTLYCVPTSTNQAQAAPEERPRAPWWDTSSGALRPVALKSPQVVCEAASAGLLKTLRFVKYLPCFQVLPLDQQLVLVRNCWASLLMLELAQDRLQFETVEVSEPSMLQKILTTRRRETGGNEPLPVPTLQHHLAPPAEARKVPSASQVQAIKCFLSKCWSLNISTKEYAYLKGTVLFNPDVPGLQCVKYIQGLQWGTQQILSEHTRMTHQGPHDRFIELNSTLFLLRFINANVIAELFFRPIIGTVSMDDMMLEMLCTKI
# SF1 mutant ctr: StAR reporter signal changes without DAX1, counter-screen for DAX1 inhibitor project, cell-based, luminescence, AF-2 mutant SF-1, transactivation. shares compounds with DAX1 inh-1. HEK293 StAR-luciferase, SF-1 AF2 mutant. inhibition, % at 6.8 µM. actives 78% (n = 2,400). AID 652136, 2013;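 active = inhibition above the mean of all tested compounds plus 3 SD, cut at about 3% in these data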;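 also: 0% = DAX-1 transfected cells with DMSO and 100% = cells without DAX-1 with DMSO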
# LXRb hcDAF ctr: LXR agonists, Gal4 luciferase reporter, confirmation, counter-screen for hcDAF-12 agonist project, cell-based, luminescence, HEK293, H. contortus campaign | shares compounds with hcDAF-12 act | HEK293 Gal4-LXR tk-luc reporter, 24 h; normalized: DMSO 0%, positive control 100% | activation, % at 6.8 µM | 3,400 tested, under 10 active;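 active = mean percent activation of the reporter above a cutoff set as the average over tested compounds plus their standard deviation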
# hcDAF12 ag: H. contortus DAF-12 receptor agonists, confirmation, cell-based, luminescence, HEK293, lit1-tk-luc, triplicate; actives 61% (n = 3,400); shares compounds with hcDAF-12 act; AID 743032, 2013; activation, % at 6.8 µM; HEK293 hcDAF-12 lit1-tk-luc reporter; % of Δ7-dafachronic acid response;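 active = mean activation across triplicate tests above the threshold derived from the earlier primary screen, cut at about 5.5% in these data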;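 also: 0% = DMSO only wells and 100% = 3 µM Δ7-dafachronic acid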
# hgDAF12 ag: H. glycines DAF-12 receptor agonists, confirmation, cell-based, luminescence, HEK293, GAL4-LBD fusion; shares compounds with hgDAF12 agonist; HEK293 GAL4-hgDAF12 luciferase reporter, agonist mode; percent of butyrate response; activation, % at 6.8 µM; actives 80% (n = 3,300); AID 743050, 2013;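 active = mean activation over triplicate wells above the hit cutoff derived from the earlier primary screen, cut at about 11% in these data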;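 also: 0% = DMSO low control and 100% = 2 mM sodium butyrate high control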
# LXR ag 2: LXR agonists, Gal4 luciferase reporter, confirmation, counter-screen for hgDAF-12 agonist project, cell-based, luminescence, HEK293, H. glycines campaign; 24 h; activation, % at 6.8 µM; 3,300 tested, under 10 active; shares compounds with hgDAF12 agonist;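 active = mean activation of the triplicate above a set limit carried over from the primary screen, none filed active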
# * = called active by the depositor; / = no result given.
SMILES,DAX1 inh-1,DAX1 inh-2,FXN GAA850 act,ssDAF-12 act,hgDAF12 agonist,hcDAF-12 act,DAX1 inh confirm,SF1 mutant ctr,LXRb hcDAF ctr,hcDAF12 ag,hgDAF12 ag,LXR ag 2
Cc1ccc(-c2cnc3c(Cl)c(C)nn3c2)cc1,6.6*,3,2,1,24*,5,0,-5,/,/,18*,1
COCCCN1C(=O)[C@H](CC(=O)NCC23CC4CC(CC(C4)C2)C3)[C@]2(C(=O)OC)CCCCC=C12,-1,/,/,-1,-1,0,/,/,/,/,/,/
Nc1nc(-c2ccc(-c3ccccc3)cc2)cs1,6.3*,1,4,0,19*,5,10*,6.8*,/,/,20*,1
O=C(NCCc1ccccc1)c1cnc2ccccn2c1=O,5.2*,0,5,-1,14*,3,13*,5.7*,/,/,13*,1
CCOC(=O)[C@@]12CN(C(=O)OC(C)(C)C)CC=C1N(Cc1ccc(OC)cc1)C(=O)[C@H]2CC(=O)NCc1ccccc1,-1,/,/,-2,-3,0,/,/,/,/,/,/
Cc1n(CC(=O)c2ccc(F)cc2)c2ccccc2[n+]1C,-1,0,2,-1,1,2,/,/,/,/,/,/
COC(=O)C(Cc1c[nH]c2ccccc12)NC(=O)C(C)C (stereo not given),-1,0,1,-1,-1,1,/,/,/,/,/,/
COc1ccccc1C(=O)NCCCNc1ccc([N+](=O)[O-])cc1,0,3,2,-1,-1,-1,/,/,/,/,/,/
O=C(NCCSc1ccccn1)c1ccc(Cl)cc1,4.5*,1,3,0,21*,5,10*,4.8*,/,/,16*,1
O=C(Nc1ccccc1[N+](=O)[O-])NC1CCCCN(Cc2ccc(Cl)cc2)C1=O (stereo not given),0,/,/,-1,-3,-2,/,/,/,/,/,/
O=C(CSc1nc2ncccc2[nH]1)Nc1c(F)cc(F)cc1Br,-1,1,-3,-2,-1,2,/,/,/,/,/,/
COc1ccc(CCc2ccc3ccccc3n2)cc1,5.7*,2,4,0,14*,3,13*,6.8*,/,/,12*,1
Cc1ccc(-c2cnc3cc(C)nn3c2)cc1,9.7*,-1,1,0,18*,5.9*,11*,5.2*,/,/,12*,1
Oc1[nH]c2ccccc2c1C=Nc1ccc2c(c1)OCO2,6.6*,5.1*,5,1,17*,7.0*,16*,8.2*,1,6.8*,19*,1
COC(=O)[C@]12C[C@H](CC(=O)N3CCN(C(=O)C4CC4)CC3)C(=O)N(Cc3ccc4c(c3)OCO4)C1=C[C@H](COCc1ccccc1)O[C@@H]2C,-1,/,/,-1,0,-2,/,/,/,/,/,/
CCC[C@H]1[C@@H](NC(=O)c2ccc(Cl)c(C(F)(F)F)c2)CC[C@@]23CCCN2C(=O)CCC[C@@H]13,/,/,/,-2,-2,-1,/,/,/,/,/,/
CC1CCN(c2ccc(-c3cccc(NC(=O)C(F)(F)F)c3)nn2)CC1,0,-6,-10,-1,-6,0,/,/,/,/,/,/
Cc1nc2cc(NC(=O)C3COc4ccccc4O3)ccc2s1 (stereo not given),3,2,4,0,10,2,/,/,/,/,/,/
COC(=O)[C@]12C[C@H](CC(=O)N3CCCC3)C(=O)N(CCC3=CCCCC3)C1=C[C@H](C1CCCC1)O[C@@H]2C,-1,/,/,-2,1,-3,/,/,/,/,/,/
CCCCOCCCNC(=O)C[C@H]1C[C@@]2(C(=O)OC)C(=C[C@H](C(C)C)O[C@@H]2C2CC2)N(CCC2=CCCCC2)C1=O,0,/,/,-1,2,-3,/,/,/,/,/,/
COc1ccc(C2=NN(C(=O)CCC(=O)O)C(c3cccs3)C2)cc1 (stereo not given),2,0,3,-1,7,3,/,/,/,/,/,/
COc1ccc(/C=C/c2cc(O)cc(OC3OC(CO)C(O)C(O)C3O)c2)cc1 (stereo not given),8.8*,0,3,0,17*,6.9*,16*,8.2*,2,7.8*,11*,1
COc1ccc(-c2cc(=NC(CC(C)C)C(=O)O)c3cc(C)ccc3o2)cc1 (stereo not given),5.2*,3,7,1,17*,5,4.5*,5.2*,/,/,10,0
O=c1c2c(nc3cc(-c4ccccc4Cl)[nH]n13)CCS2,5.6*,2,5,1.5*,16*,5,3.9*,3.4*,/,/,12*,1
Cc1noc(C)c1C(=O)Nc1nc2ccc(F)cc2s1,8.9*,2,4,1,14*,7.0*,9.8*,5.3*,2,5.8*,14*,1
